Data taken from PubChem BioAssay AID652120 (NMMLSC, 2013).
Activity calls are given as the source filed them.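 The calls were made as follows: active = viability below 50% at the top dose and a half-maximal effect concentration under 10 µM; inactive = the rest.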

Experiment: NIH 3T3 cell cytotoxicity, dose response, cytotoxicity control for AML myeloid differentiation project, CellTiter-Glo, Powder Set01 subset01 (AID 652120)

SMILES	outcome
Cc1ccc(Nc2nc(=O)c3cccnc3s2)c(Br)c1	inactive
O=C(O)c1cccnc1Nc1ccc(Cl)cc1	inactive
O=C(CCNC(=O)c1ccc(Cl)cc1)NC1CCCc2ccccc21 (stereo not drawn)	inactive
